The whole screen tested about 310,000 compounds, of which about 3,900 (1.3%) were called active.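 The calls were made as follows: active = calcium-response B-score plate-corrected more than 3 library SD below zero, starting fluorescence within 5 deviations, no agonist response on first addition; inactive = the rest.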 Shown is part of a subset that was picked to be rich in actives.
Target: Mas-related G-protein coupled receptor member X1 (Homo sapiens) (UniProt Q96LB2)
Assay: antagonists of human MrgX1 receptor, primary screen, HEK293 cells, Fluo-4 calcium flux (AID 588676);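 as to B-score: peak minus trough fluorescence over baseline after final BAM8-22 challenge near maximal dose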
Details: Fluo-4, BAM8-22 antagonism, at 10 µM; stronger effect = lower value

Chain of Mas-related G-protein coupled receptor member X1 (Homo sapiens) (Q96LB2 whole entry, looked up): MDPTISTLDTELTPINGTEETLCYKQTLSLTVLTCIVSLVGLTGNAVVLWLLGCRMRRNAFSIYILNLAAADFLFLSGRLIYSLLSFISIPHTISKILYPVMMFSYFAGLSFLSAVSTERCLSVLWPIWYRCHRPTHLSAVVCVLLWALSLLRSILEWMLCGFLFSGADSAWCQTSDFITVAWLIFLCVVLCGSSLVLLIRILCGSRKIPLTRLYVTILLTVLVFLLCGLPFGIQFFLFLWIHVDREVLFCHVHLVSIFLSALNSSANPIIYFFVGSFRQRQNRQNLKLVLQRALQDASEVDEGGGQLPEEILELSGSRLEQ

B-score, active:
Cc1ccc2nc(-c3ccc(NC(=O)c4cccnc4)cc3)oc2c1 -5.36
CC(C)NC(=S)Nc1cccc2cnccc12 -4.98
O=C(COC(=O)c1ncc(Cl)c(Cl)c1Cl)NNC(=O)c1ccccc1 -4.63
COc1ccc(-n2c(SCC(=O)NCc3ccco3)nnc2-c2c[nH]c3ccccc23)cc1 -6.52
COCCNC(=O)Nc1ccc2nc(-c3ccco3)c(-c3ccco3)nc2c1 -6.82
CCOC(=O)Cc1csc(SCc2cc(=O)oc3cc(O)ccc23)n1 -5.51
O=C(O)CSC(NC(=O)c1cccnc1)(C(F)(F)F)C(F)(F)F -5.59
O=C(CSc1c2c(nc3ccc(Cl)cc13)CCCC2)NCc1ccco1 -6.85
FC(F)Oc1ccc(NC(=S)NCc2ccco2)cc1Cl -4.6
CN1C(CC(=O)Nc2ccc(Br)cc2)c2ccccc2CC1(C)C (centres undefined) -5.82
COc1cc(C2/C(=C(\O)c3ccc4c(c3)CC(C)O4)C(=O)C(=O)N2Cc2ccco2)ccc1O (centres undefined) -5.81
O=C(c1ccccc1)C(Cn1cncn1)C(Sc1ccccc1)c1ccccc1 (centres undefined) -5.84
CCc1cc(=O)oc2cc(C)cc(OCC(=O)N3CCC[C@@H]3C(=O)O)c12 -7.63
CCOC(=O)CNC(=O)CSc1nc2cccnc2n1CC -8.3
CC(Oc1ccc(F)cc1)C(=O)Nc1ccccc1C(=O)NC1CC1 (centres undefined) -5.83
O=C(NC1CCCCC1)C1c2ccccc2C(=O)N1Cc1ccco1 (centres undefined) -7.6
CCOC(=O)c1c(NC(=O)CNC2CCCc3ccccc32)sc(C(N)=O)c1C (centres undefined) -4.67
CC1(C)CC(N2CCN(C(c3ccccc3)c3ccccc3)CC2)=CC(=[N+]2CCCCC2)C1 -4.89
CN(C)S(=O)(=O)c1cccc(NC(=S)N/N=C/C(=O)c2ccccc2)c1 -6.77
CCOc1ccccc1NC(=O)CCN1CCN(S(=O)(=O)c2ccc(OC)cc2)CC1 -4.98
Cc1nn(-c2ccccc2)c2c1C(c1ccc(F)cc1)C(C#N)=C(N)O2 (centres undefined) -13.4

B-score, inactive:
O=C(Cc1ccc(Br)cc1)N1CCN(c2ccccn2)CC1
CCN1C(=O)[C@H]2[C@@H](c3ccc(SC4CCCCC4)c(OC)c3)N[C@@](Cc3ccccc3)(C(=O)OC)[C@H]2C1=O
COc1ccc(/C=N/NC(=O)C2CC2)c(OC)c1OC
CC(C)(C)c1ccc(/C=C2\Oc3c(ccc(O)c3CN3CCN(CCO)CC3)C2=O)cc1
CC(C)(C)NC(=O)NC(=O)COC(=O)C1(C)CC1(Cl)Cl (centres undefined)
CCOc1ccc2nc(NC(=O)c3cc([N+](=O)[O-])ccc3N3CCOCC3)sc2c1
COC(=O)c1cccc(C(=O)N2CCCC(Nc3ccc4c(c3)OCCO4)C2)c1 (centres undefined)
CCOC(=O)C(Sc1ncc(C#N)c(N)n1)C(C)C (centres undefined)
Cc1ccccc1NC(=O)C(C)c1ccc(-c2ccccc2)c(F)c1 (centres undefined)
Cc1ccc(S(=O)(=O)n2cccc2CO)cc1
Cc1ccc2cc(CN(c3ccc(C)c(C)c3)S(C)(=O)=O)c(=O)[nH]c2c1
O=C(CCN1C(=O)C2C3C=CC(C3)C2C1=O)Oc1ccc2ccccc2c1 (centres undefined)
CCC(=O)NCc1cc(-c2nn(C)c(=O)c3ccccc23)ccc1OC
CCOC(=O)CC1C(=O)NCCN1c1nc2c(C)cccn2c(=O)c1/C=C1\SC(=S)N(C(C)CC)C1=O (centres undefined)
CCCCc1nc2cc(C(=O)N3CCCCC3CCO)ccc2o1 (centres undefined)
Cc1ccc(S(=O)(=O)NC(=O)Nc2nc(-c3ccc(F)c(F)c3)cs2)cc1
O=C(NCc1ccccn1)c1ccc2nc(-c3ccco3)c(-c3ccco3)nc2c1
O=S(=O)(CCc1nc2ccccc2o1)c1ccc(Cl)cc1
CCN(CC(=O)Nc1cc(Cl)ccc1C)C(=O)Cn1c(=O)cnc2ccccc21
Cc1cccc(NC(=O)Cn2c(=O)n(Cc3ccccc3)c(=O)c3c(C)c(C)sc32)c1
CCc1ccc(Nc2n[n+](-c3ccccc3)c(-c3cccc(Cl)c3Cl)s2)cc1
CN(C)CCc1c[nH]c2ccc(Cn3cncn3)cc12
CC(C)Oc1ccc(C(CC(=O)N2CCOCC2)C(C)C)cc1 (centres undefined)
O=C(CSc1nnc2n1CCCN2)c1ccccc1
CC(=O)C1C(c2cccc(Oc3ccccc3)c2)NC(=O)NC1(O)C(F)(F)F (centres undefined)
Cc1cc(C)c(C#N)c(Nc2cccc(Br)c2)n1
CC(=O)N(C)c1ccc(NC(=O)Nc2cccc3ccccc23)cc1
CCN1CCN(c2cc3nc(C)n(Cc4ccccc4)c(=O)c3cc2NC(=O)c2ccccc2F)CC1
Cc1ccc(NC(=O)CN2CCC3(O)CCCCC3C2c2ccc3c(c2)OCO3)c(C)c1 (centres undefined)
C=CCNC(=O)c1sc(SC)cc1-c1ccc(Cl)cc1
COc1cccc(CNC(=O)CN(C)S(=O)(=O)c2ccc3c(c2)c(=O)n(C)c(=O)n3C)c1
Nc1nc(-c2sc3nc4c(cc3c2N)CCCC4)nc(N2CCOCC2)n1
Oc1cc(O)c2c(c1)OC(c1ccc(O)c(O)c1)C(O)C2 (centres undefined)
CCN1C(=O)[C@@H]2[C@@H](c3ccc(-c4ccc(OC)cc4)c(OC)c3)N3CCC[C@@]3(C(=O)OC)[C@@H]2C1=O
O=C1CCc2cc(S(=O)(=O)Nc3ccc(C(F)(F)F)cc3)cc3c2N1CC3
COc1ccc(C2CC(c3ccc(Cl)cc3Cl)Nc3nc(N)nn32)cc1OC (centres undefined)
O=C(CCCN1C(=O)c2ccccc2C1=O)Oc1ccc(Cl)cc1
C[C@@H](NC(=O)OC(C)(C)C)c1nnc(S(=O)(=O)Cc2ccccc2)o1
N=c1n(CCc2ccccc2)c2ccccc2n1Cc1ccccc1F
CCN(C(=O)CSc1nc2ccccc2n1CC)C1CCS(=O)(=O)C1 (centres undefined)
Cc1cc(C)cc(C(=O)OCC(=O)NCCNC(=O)COC(=O)c2cc(C)cc(C)c2)c1
CC(OC(=O)CCCOc1ccccc1)C(=O)Nc1ccc(Cl)cn1 (centres undefined)
CC(C)CNC(=O)COC(=O)/C=C/c1ccco1
CC(C)(C)c1ccc(C(CC(=O)O)NS(=O)(=O)Cc2ccccc2)cc1 (centres undefined)
Cn1cccc1Cc1nnc(SCC(=O)NCc2ccc3c(c2)OCO3)n1CCc1ccccc1
CC(C)NC(=O)NNc1c(Cl)cncc1Cl
O=[N+]([O-])c1ccc(NC(=S)N2CCN(c3ccccn3)CC2)cc1
COc1ccc2c3c1O[C@H]1C[C@@H](O)C=C[C@@]31CCN(C)C2
CCN(CC)CCNCC(=O)Nc1ccc(Oc2ccccc2)cc1
O=C(O)CN1CCN(C(c2ccccc2)c2ccccc2)CC1
CCCCN(C1CCS(=O)(=O)C1)S(=O)(=O)c1ccc(C(C)C)cc1 (centres undefined)
COC(=O)C(C(=O)Nc1cccc(C)n1)C1CCCCCC1 (centres undefined)
COc1cc(NC(=O)CN(C)S(=O)(=O)c2ccc3nc(C)sc3c2)cc(OC)c1
CC(Nc1nc(C(F)(F)F)nc2ccccc12)c1cccs1 (centres undefined)
NS(=O)(=O)c1cc(C(=O)OCC(=O)NNC(=O)c2ccccc2)ccc1Cl
CCc1ccc(OC(C)C(=O)Nc2ccc(S(=O)(=O)Nc3cc(C)on3)cc2)cc1 (centres undefined)
CCc1nnc(NC(=O)CCC(=O)N2CCN(c3cc(C)ccc3C)CC2)s1
CCCC(=O)N1CCC(CCC(=O)NC2CC2)CC1
CCc1cc2c(NC3CCCC3)ncnc2s1
CCCOc1ccc(N2C(=O)CC(N(CCc3ccc(S(N)(=O)=O)cc3)C(C)=O)C2=O)cc1 (centres undefined)
CCc1nn(-c2cc(Oc3cccc4ccccc34)nc(-c3ccccc3)n2)c(N)c1C#N
COc1ccc(-c2noc(C(C)NS(=O)(=O)c3ccc(NC(C)=O)cc3)n2)cc1 (centres undefined)
COc1cc(OC)c(OC)cc1/C=N/Nc1ncnc2c1[nH]c1ccc(C)cc12
O=C(Nc1ccc(Cl)cc1)c1cc2nc(C3CC3)cc(C(F)(F)F)n2n1
COc1cc(NC(=O)CN2C(=O)NC(C)(c3ccc(OC(F)F)cc3)C2=O)cc(OC)c1OC (centres undefined)
CCOc1ccc(C(=O)N(Cc2ccc(N(C)C)cc2)C2CCS(=O)(=O)C2)cc1 (centres undefined)
CC1(C)CC(=O)CC2(C1)NCC(c1ccccc1Cl)c1c2[nH]c2ccccc12 (centres undefined)
Cc1ccccc1OCCC(=O)OCC(=O)NC(C)c1ccccc1 (centres undefined)
CNC(=S)N1CCN(c2ccccn2)CC1
C#C[C@]1(O)CC[C@H]2[C@@H]3CCC4=CC(=O)CC[C@@H]4[C@H]3CC[C@@]21CC
COC(=O)c1cccnc1NC(=S)NC(C)C
Cc1ccc(S(=O)(=O)N2[C@@H](c3ccccc3F)C(C(=O)O)=CC[C@H]2c2ccc(Cl)cc2)cc1
COc1ccc(C(=O)NCCn2nc(C)cc2C)cc1OC1CCN(C(C)=O)CC1
C/C(=N/N1CCN(Cc2cccc3ccccc23)CC1)c1cccnc1
COc1ccc(-c2[nH]nc(-c3ccccc3)c2-c2nc3ccccc3[nH]2)cc1
Cc1ccc(S(=O)(=O)NCCSc2ccccc2)cc1[N+](=O)[O-]
CCCOc1ccc(Cc2c(Cl)nc(SC)nc2NC)cc1
COc1ccc(S(=O)(=O)n2nc(C)c(S(=O)(=O)N3CCOCC3)c2C)cc1
O=C(NN1C(=O)C2CCCCC2C1=O)c1ccco1 (centres undefined)
COC1=C(N2CCOCC2)C(=O)c2ccccc2C1=O
COc1cc(OC)cc(C(=O)NCCCn2ccnc2)c1
FC(F)(F)c1nc2ccccc2nc1N/N=C/c1ccc(Cl)cc1
NS(=O)(=O)c1ccccc1NC(=O)c1c(O)c2ccccc2[nH]c1=O

Reference: PubChem BioAssay AID588676 (Johns Hopkins Ion Channel Center, 2011)
